Reference: ChEMBL document CHEMBL3988442, “University of Dundee, Small-Polar-MMV Screening Library” (2021)
For some of these results: Measured potencies and affinities stand elsewhere.

Columns and labels:
Parameters in all cases: scale not given: direction of the effect not stated beside the values
[1] = target: Protein translocase subunit SecA (Escherichia coli (strain K12)) (UniProt P10408); assay: Assay to Identify E. coli SecA ATPase Inhibitors; type: functional; conditions: 30 µM
[2] = target: T1, Ubiquitin-activating enzyme e1, putative (Leishmania donovani (strain BPK282A1)) (UniProt E9BSI1); assay: Leishmania donovani Ubiquitin Activating Enzyme (LdE1); type: functional; conditions: 30 µM
T1 sequence (whole entry): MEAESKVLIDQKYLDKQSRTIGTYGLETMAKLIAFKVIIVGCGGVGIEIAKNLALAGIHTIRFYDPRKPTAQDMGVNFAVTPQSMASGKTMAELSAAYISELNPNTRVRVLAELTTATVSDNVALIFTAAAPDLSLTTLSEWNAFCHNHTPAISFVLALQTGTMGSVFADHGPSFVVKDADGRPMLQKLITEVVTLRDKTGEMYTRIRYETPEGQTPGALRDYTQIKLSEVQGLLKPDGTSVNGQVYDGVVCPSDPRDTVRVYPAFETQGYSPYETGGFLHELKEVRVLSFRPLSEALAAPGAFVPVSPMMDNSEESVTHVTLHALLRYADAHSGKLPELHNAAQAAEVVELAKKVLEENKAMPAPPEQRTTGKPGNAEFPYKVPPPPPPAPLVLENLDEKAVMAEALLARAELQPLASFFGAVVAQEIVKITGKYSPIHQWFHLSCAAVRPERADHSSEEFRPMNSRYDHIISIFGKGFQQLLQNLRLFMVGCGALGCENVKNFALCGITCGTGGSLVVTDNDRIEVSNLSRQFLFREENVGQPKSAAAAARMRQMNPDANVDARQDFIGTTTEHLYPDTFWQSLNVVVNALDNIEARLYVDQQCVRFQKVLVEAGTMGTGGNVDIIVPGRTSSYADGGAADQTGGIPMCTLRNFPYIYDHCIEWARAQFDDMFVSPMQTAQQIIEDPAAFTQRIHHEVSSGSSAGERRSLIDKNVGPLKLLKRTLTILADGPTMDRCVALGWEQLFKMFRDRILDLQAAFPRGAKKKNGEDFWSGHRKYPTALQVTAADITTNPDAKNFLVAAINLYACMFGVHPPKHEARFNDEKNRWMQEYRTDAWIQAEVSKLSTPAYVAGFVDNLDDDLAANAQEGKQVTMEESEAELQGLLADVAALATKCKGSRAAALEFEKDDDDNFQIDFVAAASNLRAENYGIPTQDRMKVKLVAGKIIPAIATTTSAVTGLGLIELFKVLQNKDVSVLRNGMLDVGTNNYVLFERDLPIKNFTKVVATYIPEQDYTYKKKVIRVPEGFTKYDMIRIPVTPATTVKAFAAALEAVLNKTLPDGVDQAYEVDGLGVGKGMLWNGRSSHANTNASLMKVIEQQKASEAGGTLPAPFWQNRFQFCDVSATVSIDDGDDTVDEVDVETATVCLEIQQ

[3] = target: AMP-activated protein kinase, AMPK (Homo sapiens) (UniProt P54646+O43741+P54619+Q9UGJ0+Q9Y478+Q13131+Q9UGI9); assay: AMP-dependent Kinase enzyme assay. An in vitro enzyme assay that detects ADP turnover that is directly proportional to AMPK activity. This uses naive AMPK that is activated during the assay with MK-8722; type: functional; conditions: 30 µM
[4] = target: Sialic acid-binding Ig-like lectin 9 (Homo sapiens) (UniProt Q9Y336); assay: Hs-Siglec9 ALPHAscreen SOP 20170721; conditions: 10 µM
Sequence of Sialic acid-binding Ig-like lectin 9 (Homo sapiens) (Q9Y336 whole entry): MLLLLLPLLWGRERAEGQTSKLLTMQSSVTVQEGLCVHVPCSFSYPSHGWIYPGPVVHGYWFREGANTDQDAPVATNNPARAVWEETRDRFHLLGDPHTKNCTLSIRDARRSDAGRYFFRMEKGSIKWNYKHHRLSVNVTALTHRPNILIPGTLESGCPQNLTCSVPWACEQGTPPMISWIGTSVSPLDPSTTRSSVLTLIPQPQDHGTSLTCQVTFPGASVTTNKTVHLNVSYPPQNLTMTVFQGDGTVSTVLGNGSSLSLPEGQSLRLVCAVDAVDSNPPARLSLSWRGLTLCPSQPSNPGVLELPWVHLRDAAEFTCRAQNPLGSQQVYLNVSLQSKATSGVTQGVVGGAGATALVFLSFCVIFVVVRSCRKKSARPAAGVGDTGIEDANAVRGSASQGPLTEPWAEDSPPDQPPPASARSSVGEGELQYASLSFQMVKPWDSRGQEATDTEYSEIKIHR

Trypanosoma cruzi = assay: Trypanosoma cruzi phosphomannomutase and mannose-1-phosphate guanylyltransferase assay; type: functional; conditions: 10 µM
[5] = target: T2, Arginase-2, mitochondrial (Homo sapiens) (UniProt P78540); assay: in vitro enzyme assay to detect the production of urea directly proportional to the activity of Arginase II; type: functional; conditions: 33.3 µM; note: in the data most compounds retested in dose-response had high values
T2 sequence (whole entry): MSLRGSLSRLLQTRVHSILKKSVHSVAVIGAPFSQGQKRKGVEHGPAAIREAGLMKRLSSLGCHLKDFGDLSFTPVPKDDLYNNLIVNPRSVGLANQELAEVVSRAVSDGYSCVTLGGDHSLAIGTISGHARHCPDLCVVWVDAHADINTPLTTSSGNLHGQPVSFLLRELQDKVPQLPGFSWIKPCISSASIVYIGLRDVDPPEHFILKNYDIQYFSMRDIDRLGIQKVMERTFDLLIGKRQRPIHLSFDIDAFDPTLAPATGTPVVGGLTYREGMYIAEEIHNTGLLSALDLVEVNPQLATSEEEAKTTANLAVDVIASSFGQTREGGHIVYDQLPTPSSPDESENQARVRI

[6] = target: T3, Proteasome subunit beta (Trypanosoma cruzi) (UniProt O96673); assay: Trypanosoma cruzi proteasome chymotrypsin-like activity (TcProtChymo) assay.; note: in the data most compounds retested in dose-response had high values; type: functional; conditions: 9.37 µM
T3 sequence (whole entry): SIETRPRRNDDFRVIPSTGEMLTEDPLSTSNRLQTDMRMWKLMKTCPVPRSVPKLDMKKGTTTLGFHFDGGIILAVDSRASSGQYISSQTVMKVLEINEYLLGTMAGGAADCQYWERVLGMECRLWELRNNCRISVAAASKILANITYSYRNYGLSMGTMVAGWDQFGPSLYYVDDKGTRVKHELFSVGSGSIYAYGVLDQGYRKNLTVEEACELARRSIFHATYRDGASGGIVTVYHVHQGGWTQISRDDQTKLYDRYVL

Homo sapiens = species on record: Homo sapiens; assay: To identify inhibition of the IFN signalling (Jak-Stat) pathway via expression of an eGFP reporter gene under the control of an IFN-stimulated response element (ISRE) containing MxA promoter.; type: functional; conditions: 30 µM
[7] = target: T4, Tyrosyl-tRNA synthetase, putative (Trypanosoma cruzi (strain CL Brener)) (UniProt Q4DSP6); assay: Trypanosoma cruzi tyrosyl tRNA synthetase (TcYRS) _High Tyrosine SOP; type: functional; conditions: 30 µM; note: in the data most compounds retested in dose-response had high values
T4 sequence (whole entry): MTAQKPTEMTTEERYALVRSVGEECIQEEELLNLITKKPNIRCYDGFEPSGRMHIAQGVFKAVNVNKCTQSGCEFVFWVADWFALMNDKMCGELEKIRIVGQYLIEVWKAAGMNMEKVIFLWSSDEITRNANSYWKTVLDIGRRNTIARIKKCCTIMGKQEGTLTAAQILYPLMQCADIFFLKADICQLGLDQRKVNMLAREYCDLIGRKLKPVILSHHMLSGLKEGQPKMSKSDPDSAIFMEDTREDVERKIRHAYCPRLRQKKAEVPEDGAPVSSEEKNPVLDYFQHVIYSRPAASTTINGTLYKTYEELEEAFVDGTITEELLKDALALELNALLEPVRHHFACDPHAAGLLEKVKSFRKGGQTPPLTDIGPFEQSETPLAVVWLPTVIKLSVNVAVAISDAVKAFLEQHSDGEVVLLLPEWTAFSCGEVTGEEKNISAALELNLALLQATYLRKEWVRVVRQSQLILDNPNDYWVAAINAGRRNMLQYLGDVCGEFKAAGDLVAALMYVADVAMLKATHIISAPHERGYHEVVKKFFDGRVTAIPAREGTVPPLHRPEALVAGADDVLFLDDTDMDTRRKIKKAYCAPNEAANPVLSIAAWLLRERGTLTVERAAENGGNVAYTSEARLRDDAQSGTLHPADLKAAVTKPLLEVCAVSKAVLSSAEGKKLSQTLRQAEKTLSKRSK

[8] = target: T4, Tyrosyl-tRNA synthetase, putative (Trypanosoma cruzi (strain CL Brener)); assay: Trypanosoma cruzi tyrosyl tRNA synthetase (TcYRS) SOP; type: functional; conditions: 30 µM
[9] = target: Chromo domain-containing protein 1 (Saccharomyces cerevisiae (strain ATCC 204508 / S288c) (Baker's yeast)) (UniProt P32657); assay: ScCHD-1 Enzyme Inhibition Assay; type: functional; conditions: 30 µM; note: in the data most compounds retested in dose-response had high values
Sequence of Chromo domain-containing protein 1 (Saccharomyces cerevisiae (strain ATCC 204508 / S288c) (Baker's yeast)) (P32657 whole entry, the tested form may be a part): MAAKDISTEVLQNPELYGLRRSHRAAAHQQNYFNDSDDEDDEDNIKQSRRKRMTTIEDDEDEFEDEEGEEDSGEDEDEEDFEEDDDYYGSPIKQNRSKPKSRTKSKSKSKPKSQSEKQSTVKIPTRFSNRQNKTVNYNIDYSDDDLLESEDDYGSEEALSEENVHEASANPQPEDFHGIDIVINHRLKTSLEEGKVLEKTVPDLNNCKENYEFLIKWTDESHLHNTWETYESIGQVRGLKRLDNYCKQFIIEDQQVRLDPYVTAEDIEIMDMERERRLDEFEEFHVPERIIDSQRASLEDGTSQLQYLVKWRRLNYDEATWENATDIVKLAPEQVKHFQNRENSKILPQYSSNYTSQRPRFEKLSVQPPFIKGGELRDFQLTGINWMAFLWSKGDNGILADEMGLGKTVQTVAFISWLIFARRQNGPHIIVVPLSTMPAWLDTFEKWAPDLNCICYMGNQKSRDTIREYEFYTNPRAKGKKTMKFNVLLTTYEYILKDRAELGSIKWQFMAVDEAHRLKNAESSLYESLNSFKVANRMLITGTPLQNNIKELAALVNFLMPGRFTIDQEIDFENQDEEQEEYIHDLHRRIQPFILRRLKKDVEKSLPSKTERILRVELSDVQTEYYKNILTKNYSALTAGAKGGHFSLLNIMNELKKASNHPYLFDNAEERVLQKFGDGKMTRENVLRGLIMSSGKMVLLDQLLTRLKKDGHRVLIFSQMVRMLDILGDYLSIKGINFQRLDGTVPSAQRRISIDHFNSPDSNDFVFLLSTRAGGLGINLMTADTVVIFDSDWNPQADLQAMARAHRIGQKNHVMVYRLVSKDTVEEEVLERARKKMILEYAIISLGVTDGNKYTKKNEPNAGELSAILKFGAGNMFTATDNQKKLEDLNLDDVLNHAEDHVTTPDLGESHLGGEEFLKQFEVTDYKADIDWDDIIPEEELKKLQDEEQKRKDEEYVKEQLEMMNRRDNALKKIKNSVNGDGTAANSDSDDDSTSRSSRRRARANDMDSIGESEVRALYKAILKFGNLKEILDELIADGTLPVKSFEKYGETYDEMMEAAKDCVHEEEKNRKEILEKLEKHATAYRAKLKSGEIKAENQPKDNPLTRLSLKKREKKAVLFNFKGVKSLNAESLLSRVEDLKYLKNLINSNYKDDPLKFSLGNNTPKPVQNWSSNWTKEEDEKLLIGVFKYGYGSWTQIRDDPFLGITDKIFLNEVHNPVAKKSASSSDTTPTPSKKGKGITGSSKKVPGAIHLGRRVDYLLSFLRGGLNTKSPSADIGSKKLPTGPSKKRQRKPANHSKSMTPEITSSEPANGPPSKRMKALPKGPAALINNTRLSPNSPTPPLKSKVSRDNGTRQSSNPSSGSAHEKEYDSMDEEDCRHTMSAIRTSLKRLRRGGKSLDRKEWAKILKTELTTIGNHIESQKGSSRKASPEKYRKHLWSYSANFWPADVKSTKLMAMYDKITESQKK

Sequence of Protein translocase subunit SecA (Escherichia coli (strain K12)) (P10408 whole entry): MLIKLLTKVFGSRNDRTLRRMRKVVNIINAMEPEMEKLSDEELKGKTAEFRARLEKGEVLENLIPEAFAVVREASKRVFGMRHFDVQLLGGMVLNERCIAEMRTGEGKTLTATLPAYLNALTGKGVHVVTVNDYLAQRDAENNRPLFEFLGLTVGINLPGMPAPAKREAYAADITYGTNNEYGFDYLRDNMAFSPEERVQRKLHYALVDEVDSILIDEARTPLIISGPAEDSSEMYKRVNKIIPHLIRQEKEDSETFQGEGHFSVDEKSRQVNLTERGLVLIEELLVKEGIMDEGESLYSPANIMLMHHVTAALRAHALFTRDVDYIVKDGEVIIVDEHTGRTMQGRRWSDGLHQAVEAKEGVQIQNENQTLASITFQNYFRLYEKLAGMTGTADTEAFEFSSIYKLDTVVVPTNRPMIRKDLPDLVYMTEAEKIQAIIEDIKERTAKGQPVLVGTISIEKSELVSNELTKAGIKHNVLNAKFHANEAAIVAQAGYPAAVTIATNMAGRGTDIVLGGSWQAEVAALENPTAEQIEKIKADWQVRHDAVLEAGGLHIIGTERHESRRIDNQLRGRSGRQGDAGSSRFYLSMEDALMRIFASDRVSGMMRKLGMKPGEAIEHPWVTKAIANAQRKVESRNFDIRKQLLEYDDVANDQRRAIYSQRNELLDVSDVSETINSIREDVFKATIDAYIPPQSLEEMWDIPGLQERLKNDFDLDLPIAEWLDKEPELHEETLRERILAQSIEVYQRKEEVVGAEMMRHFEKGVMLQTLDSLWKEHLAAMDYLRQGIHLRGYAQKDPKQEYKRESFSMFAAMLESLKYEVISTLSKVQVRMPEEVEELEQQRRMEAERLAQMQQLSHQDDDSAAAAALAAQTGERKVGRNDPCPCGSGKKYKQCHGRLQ

Structure (SMILES)	Percent Effect [1]	Percent Effect [2]	Percent Effect [3]	Percent Effect [4]	Percent Effect (Trypanosoma cruzi)	Percent Effect [5]	Percent Effect [6]	Percent Effect (Homo sapiens)	Percent Effect [7]	Percent Effect [8]	Percent Effect [9]
COc1c(CNCC(c2cccc(F)c2)N(C)C)c(C(C)C)nn1C (stereo unspecified)	-2.21%	5.2%	-2.29%	-6.06%	4.6%	-3.16%	4.61%	5.62%	0%	9.41%	-5.27%
COc1ccc(C2CCCN2C(=O)CCNc2ncccn2)cc1 (stereo unspecified)	-2.77%	0%	-2.54%	0.524%	-1.57%	5%	7.1%	1.66%	1.07%	-5%	-1.55%
CC(COc1ccccc1)NCc1nc(-c2cccnc2)no1 (stereo unspecified)	-2.6%	6.94%	-4.69%	0.164%	1.85%	3.09%	6.14%	5.92%	3.16%	10.3%	-2.08%
COCC1CC2(CCN(C(=O)c3occc3C)CC2)CO1 (stereo unspecified)	-0.186%	2.6%	22.5%	0.84%	-6.61%	4.52%	3.65%	5.99%	-2.12%	-1.28%	-1.99%
O=C(c1cnccn1)N1CCN2C[C@H](OCc3ccccn3)C[C@H]2C1	-0.668%	0%	2.67%	7.25%	-3.09%	0.538%	13%	-9.74%	1.04%	-2.5%	3.56%
CCN(Cc1nc2c(cnn2C)c(=O)[nH]1)c1cccc(Cl)c1	-2.52%	10.4%	4.11%	-5.62%	1.27%	0.632%	14.3%	16.2%	1.91%	14.1%	-9.43%
COc1cc2ncn(CC(=O)NCCCN(C)C)c(=O)c2cc1OC	-1.85%	1.33%	-1.58%	0.564%	-8.84%	-3.35%	7.76%	-4.68%	4.23%	-53.9%	-7.79%
Cc1nc(O)c2nnn(C[C@H]3CCCN3C(=O)CCC3CCCC3)c2n1	-1.52%	-4.05%	9.5%	-1.58%	-1.78%	-1.62%	2.5%	-0.726%	-1.07%	-1.3%	13.7%
CCCS(=O)(=O)N1CCO[C@H]2[C@H](OCc3ccccn3)CC[C@@H]21	-9.04%	8.11%	-5.79%	-1.28%	-0.977%	5%	10.1%	5.42%	10.9%	15.8%	-2.32%
CC(=O)N1CC(=O)N(c2cnn(C)c2)CC12CCN(Cc1ccoc1)C2 (stereo unspecified)	-1.18%	5.41%	1.2%	-0.95%	1.95%	1.25%	-1.61%	5.16%	2.97%	11%	-1.77%
O=C(Cc1ccc(F)cc1)N1CCCCC1c1ccn2ccnc2n1 (stereo unspecified)	-2.25%	-1.35%	14.8%	2.79%	-2.96%	-1.16%	9.83%	10.1%	0%	-1.3%	-17.6%
